# In PMC5540273 (PLoS ONE, 2017):
# Test system: T1, LOK
# T1 construct: gene STK10
# Settings: concentration: 1 μM, replicates: in singlicate; n = 1
# 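Also: KINOMEscan kinase panel screen.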
row,SMILES,%Inh
1,COC(=O)c1c(-c2ccccc2)c2cc(Br)ccc2c(=O)n1Cc1ccc(S(C)(=O)=O)cc1,6%
2,Cc1nnc(-c2ccc(C)c(-c3ccc(C(=O)O)cc3)c2)o1 [GW608005],100%
3,COc1cc2nccc(Nc3ccc(OCc4ccc(NC(C)=O)cc4)cc3)c2cc1OC.Cl [GW440135],0%
4,Cc1nc(N(C)[C@H]2CN(C(=O)CC#N)CC[C@H]2C)c2cc[nH]c2n1,0%
5,Nc1nc(N)c2nc(-c3ccccc3)[nH]c2n1 [SKF-12778],14%
6,Cl.c1ccc(Cn2cnc3cc(Nc4ncnc5ccccc45)ccc32)cc1 [GW272142],0%
7,COC(=O)c1c(-c2ccccc2)c2cc(Br)ccc2c(=O)n1Cc1ccc(NC(=O)CCC(=O)O)cc1,20%
8,O=C(Nc1ccc2c(c1)OCO2)NC1CCN(c2ccnc(NCc3ccc(F)cc3)n2)CC1 [GSK1379859],0%
9,Cc1ccccc1COc1cc(-n2cnc3cc(Cl)ccc32)sc1C(N)=O [GW813349],46%
10,Nc1n[nH]c2ncc(-c3ccccc3)cc12 [SB-517081],0%
11,COc1ccc(-c2coc3ccc(-c4nnc(SCc5cccc(C#N)c5)o4)cc23)cc1,4%
12,Cc1cccc(-c2nc(Nc3ccc4c(cnn4C)c3)c3ccccc3n2)n1 [GW876731],10%
13,CN(C)c1cc(-c2ccc3c(N)n[nH]c3c2)nc(N)n1 [GSK2219329],0%
14,COc1cc2ncn(-c3cc(OCCCc4ccccc4)c(C(N)=O)s3)c2cc1OC [GSK205189],40%
